In the library only some 11% were active in any assay of this set; here they are far more common.
NPSR antagonist: qHTS Assay for Antagonists of the Neuropeptide S Receptor: cAMP Signal Transduction; Potency, µM (series often up to 38.3 µM), for the others: at the top dose activity change, negative = inhibition, most hits filed as inhibitors; Q6W5P4; CHO-NPSR cells, cAMP TR-FRET, antagonist mode; 220,000 tested, 1% active; active means well fitted curve in the direction sought with a large enough effect; inconclusive means small, poorly fitted or top-dose-only effect, or another doubt; inactive means no such curve, though single readings can be large; an effect the other way counts as inactive or inconclusive; further: potency means the concentration at half of the fitted maximal effect; nearly all actives have a fitted effect of over 50% in size
HPGD block: qHTS Assay for Inhibitors of HPGD (15-Hydroxyprostaglandin Dehydrogenase). 150,000 tested, 4.3% active. purified HPGD, NADH fluorescence kinetic, PGE2 substrate. Potency, µM, for inactives: top-dose activity change, negative = inhibition, most hits filed as inhibitors. 15-hydroxyprostaglandin dehydrogenase [NAD(+)] (Homo sapiens), P15428. AID 894, 2007; further: potency means the concentration at half of the fitted maximal effect
Target sequence (P15428 whole entry, looked up): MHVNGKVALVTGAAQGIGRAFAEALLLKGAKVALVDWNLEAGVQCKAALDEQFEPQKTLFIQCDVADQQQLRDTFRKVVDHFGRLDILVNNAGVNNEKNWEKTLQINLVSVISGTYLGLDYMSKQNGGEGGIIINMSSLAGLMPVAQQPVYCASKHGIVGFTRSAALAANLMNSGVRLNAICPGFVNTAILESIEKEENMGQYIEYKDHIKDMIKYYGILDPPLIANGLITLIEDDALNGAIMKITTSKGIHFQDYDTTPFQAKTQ
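20 nM HPGD preincubated 15 min at room temperature with compound in 50 mM Tris-HCl pH 8, 0.01% Tween 20. Started with 1 mM NAD+ and 30 uM prostaglandin E2; NADH fluorescence (360/450 nm) read 5 times over 30-s intervals, last minus first.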
IMPase Li inh: qHTS Assay for Identifying the Cell-Membrane Permeable IMPase Inhibitors: Potentiation with Lithium | Potency, µM (top dose mostly 59.4 µM), for the others: at the highest dose activity, negative = IMPase inhibition, usual class: inhibitors | CHO-M1 cells, IP1 TR-FRET (IP-One), carbachol + lithium | 210,000 tested, 0.35% active; active means well fitted curve in the direction sought with a large enough effect; inconclusive means small, poorly fitted or top-dose-only effect, or another doubt; inactive means no such curve, though single readings can be large; an effect the other way counts as inactive or inconclusive;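 further: IP1 builds up when IMPase is blocked and the TR-FRET signal falls; potency means the concentration at half of the fitted maximal effect; plate controls were basal vehicle for no effect and high inhibitor control for full effect; nearly all actives have a fitted effect of over 50% in size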
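CHO cells stably expressing M1 receptor (2000/well, cultured 16–30 h) treated 30 min at 37C with compound plus low lithium. Cytosolic IP1 by TR-FRET (665/620 ratio and 620 channel) after 10 min lysis; AC50 by Hill fit.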
PNC assembly inh: High Content Assay for Compounds that inhibit the Assembly of the Perinucleolar Compartment; AID 2417, 2010; PC3M PTB-GFP, PNC prevalence imaging, 16 h; stronger effect = lower value; 140,000 tested, 3.1% active; activity change (PNC), negative = inhibition, % at 10 µM;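 active means readout at or below -70, meaning at least 70% loss of cells showing the perinucleolar compartment, a nuclear body marking cancer cells; inconclusive means readout between -30 and a set limit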;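 further: plate controls were DMSO wells for no effect and camptothecin positive control wells for full effect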
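PC3M cells stably expressing PTB-GFP, 750–1000 cells/well, treated 16 h at 37 °C with compound (23 nl of library stock), in duplicate. After paraformaldehyde fixation and Hoechst stain, imaged at 20x; PNC prevalence scored by image analysis.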
ALDH1A1 inh: qHTS Assay for Inhibitors of Aldehyde Dehydrogenase 1 (ALDH1A1). 220,000 tested, 7.3% active. Aldehyde dehydrogenase 1A1 (Homo sapiens), P00352. Purified ALDH1A1, NADH fluorescence, propionaldehyde substrate. Potency, µM (doses to about 75.3 µM), for the others: top-dose activity, negative = inhibition, hits mostly inhibitors. AID 1030, 2008;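 further: potency means the concentration at half of the fitted maximal effect; plate controls were no enzyme wells and a reference inhibitor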
Target sequence (P00352 whole entry, looked up): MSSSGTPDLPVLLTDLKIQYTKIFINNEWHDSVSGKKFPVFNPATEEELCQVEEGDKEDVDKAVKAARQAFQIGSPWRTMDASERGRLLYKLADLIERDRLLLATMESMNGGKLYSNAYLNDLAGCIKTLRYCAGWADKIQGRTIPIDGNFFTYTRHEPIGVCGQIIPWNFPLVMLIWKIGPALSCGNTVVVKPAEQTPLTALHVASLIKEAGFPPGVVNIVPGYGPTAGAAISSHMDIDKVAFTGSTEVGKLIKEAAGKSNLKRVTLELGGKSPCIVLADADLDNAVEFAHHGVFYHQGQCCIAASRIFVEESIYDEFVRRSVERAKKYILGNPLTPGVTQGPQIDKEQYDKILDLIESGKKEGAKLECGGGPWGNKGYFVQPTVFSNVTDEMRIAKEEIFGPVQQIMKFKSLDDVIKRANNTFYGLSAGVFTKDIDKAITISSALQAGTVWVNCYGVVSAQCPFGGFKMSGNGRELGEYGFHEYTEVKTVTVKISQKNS
IMPase cell inh: qHTS Assay for Identifying the Cell-Membrane Permeable IMPase Inhibitors; Inositol monophosphatase 1 (Rattus norvegicus), P97697; AID 901, 2007; inhibition (IP1 accumulation), % at 46.1 µM; CHO-M1 cells, IP1 accumulation, HTRF TR-FRET ratio; 120,000 tested, under 10 active; active means well fitted curve in the direction sought with a large enough effect in the signal ratio, not every such curve was filed as active; inconclusive means small, poorly fitted or top-dose-only effect, or a change in a side signal; inactive means no such curve, though single readings can be large or run the other way; the % refers to the signal ratio;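 further: cells stimulated with carbachol in lithium chloride buffer; plate controls were DMSO basal wells for no effect and reference inhibitor wells for full effect; higher means more IMPase inhibition seen as more IP1 and lower FRET ratio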
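CHO-M1 cells (CHO stably expressing M1 receptor), compound up to 46 uM final, stimulated with carbachol (50 uM as added) in buffer with 50mM LiCl, pH 7.4, 30 min at 37C. Cytosolic IP1 read by TR-FRET; AC50 from Hill fits.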
An asterisk follows results filed as active; ? = inconclusive; . = no result shown; [ ] = remark or other dose. Unless noted, the call rests on the fitted dose curve; in most records, active means well fitted inhibition curve with a large enough effect (not every such curve was filed as active); inconclusive means small, poorly fitted or top-dose-only effect, or another doubt; inactive means no such curve, though single readings can be large or run the other way. Unless noted, on the % scale 0 is the no-effect control and ±100 the full control effect.

SMILES	NPSR antagonist	HPGD block	IMPase Li inh	PNC assembly inh	ALDH1A1 inh	IMPase cell inh
Cc1cc(Cl)ccc1Oc1ncnc2oc(-c3ccccc3)cc12	-2%[46.1 µM]	?	-2%[38.3 µM]	-94*	?	-4
CC(C)Cn1c(=S)[nH]c2cc(Cl)ccc21	-23%	.	-5%	.	8.9µM*	.
COc1ccc(-n2nc(C(=O)NCC(=O)N3CCN(c4ccccn4)CC3)c3ccccc3c2=O)cc1	-9%[46.1 µM]	?	5%[38.3 µM]	-5	28µM*	3
COCCNC(=O)c1ccc2c(c1)nc(C)n2-c1cc(OC)c(OC)c(OC)c1	2%[46.1 µM]	14µM*	2%[38.3 µM]	62	3%	4
O=C(CSCc1c(Cl)cccc1Cl)Nc1ccccc1C(=O)N1CCOCC1	-17%[46.1 µM]	-9%	31%[38.3 µM]	?	-4%	-7
O=C(Nc1cccc(C(=O)N2CCCCCC2)c1)c1ccco1	-3%[46.1 µM]	25µM*	-4%[38.3 µM]	48	4%	11
N=c1oc2ccc3ccccc3c2cc1-c1nnc2n1CCCCC2	3%[46.1 µM]	?	-21%[38.3 µM]	-114*	?	-2
Cc1cccc(C(=O)NC(=S)N2CCN(C)CC2)c1	-2%[46.1 µM]	-6%	-11%[38.3 µM]	-2	12%	-6
O=C(CSc1nc2ccccc2c(=O)n1-c1ccccc1)c1c[nH]c2ccccc12	-41%	-10%	9%	?	?	.
Cc1sc(-c2ccccn2)nc1OC(=O)c1cccc(Cl)c1Cl	-18%[46.1 µM]	-17%	6%	31	-5%	14
O=C(COC(=O)CCC(=O)c1cccs1)NCc1cccs1	-11%	.	.	.	-12%	.
Cn1cc(/C=N/NC(=O)COc2ccccc2[N+](=O)[O-])c2ccccc21	11%	-8%	1%	?	-19%	.
Cc1ccc(/C(=N\O)c2oc3c(C)c4oc(=O)cc(C)c4cc3c2C)cc1	-56%	?	25%	39	?	15
Cc1ccnc(NC(=O)c2sc3ccccc3c2Cl)c1	-43%	-15%	?	?	8%	.
COc1ccc(S(=O)(=O)N(C)C)cc1NC(=O)COC(=O)CC1CCCC1	7%	.	20%	.	?	.
Cc1ccc(NC(=O)CN2C(=O)S/C(=C\c3cc(C)n(-c4cccc(C(=O)O)c4)c3C)C2=O)cc1	7%	.	.	.	13µM*	.
Cn1c(N)c(C(=O)COC(=O)CN2C(=O)c3ccccc3C2=O)c(=O)n(C)c1=O	19%	2%	-3%	7	-4%	3
COCCCn1c(SCC(=O)Nc2ccc(C)cc2)nc2ccccc2c1=O	20%	.	-1%	.	1%	.
COc1cccc(/C=C2\SC(=S)N(CC3CCCO3)C2=O)c1 (configuration not stated)	-11%	-20%	1%	-19	3.2µM*	.
CCCCNC(=O)c1cc2c(=O)n3cccc(C)c3nc2n(Cc2ccccc2)c1=N	?	.	.	1	?	9
CCCCCOc1ccc2oc(=O)c3c(c2c1)CCCN3C(=O)CN1CCCC(C(=O)OCC)C1 (configuration not stated)	?	-12%	50%[38.3 µM]	40	25µM*	6
O=C(CSC1=NC(=O)C(Cc2ccccc2)C(=O)N1)Nc1ncc(Br)cc1Br (configuration not stated)	19%	.	-16%	.	40µM*	.
Cc1ccc(S(=O)(=O)ON=C2CCN(S(=O)(=O)c3ccccc3)CC2)cc1	-8%[46.1 µM]	-7%	-8%[38.3 µM]	46	-5%	0
O=C(Nc1ccc(-c2nnc3n2CCCCC3)cc1)c1ccco1	4%	8.9µM*	-5%	-17	?	.
COc1ccc(S(=O)(=O)N2CCOCC2)cc1NC(=O)CSc1n[nH]c(C(C)C)n1	10%	.	-1%	.	25µM*	.
SMILES	NPSR antagonist	HPGD block	IMPase Li inh	PNC assembly inh	ALDH1A1 inh	IMPase cell inh
COc1ccccc1OCC(=O)n1cc(C(=O)c2cc(Cl)cc(Cl)c2O)cn1	-11%	18µM*	-14%	?	-1%	.
Cc1ccc(C)c2[nH]c(=O)c(CN(CC3CCCO3)C(=S)NCc3ccco3)cc12 (configuration not stated)	-34%	.	.	.	.	.
CCOC(=O)C[n+]1c(C)sc2ccc(OC)cc21	-25%[46.1 µM]	20µM*	9%[38.3 µM]	-29	6.3µM*	6
Cn1c(=O)[nH]c(=O)c2c1nc(N1CCCCC1)n2CCCSc1nnnn1-c1ccccc1	19%	-13%	14%	?	7.9µM*	.
Cc1ccnc(NC(=O)CCC(=O)N(CC(=O)NC2CCCCC2)Cc2ccc3c(c2)OCO3)c1	-16%[46.1 µM]	1%	8%[38.3 µM]	-25	-12%	?
CC(=O)c1ccc(Sc2ccccn2)c([N+](=O)[O-])c1	22%	.	.	.	.	.
Cc1onc(-c2ccncc2)c1C(=O)O	8%[46.1 µM]	-9%	-17%[38.3 µM]	13	13%	-4[9.22 µM]
CCOC(=O)CSc1cc(C)c(C#N)c2nc3ccccc3n12	-5%	.	17%	.	1%	.
O=C(Cn1c(Cc2ccccc2)nc2ccccc21)NCc1ccc2c(c1)OCO2	3%	-4%	-3%	-25	16µM*	-3
Oc1c(C(Nc2cccc(C(F)(F)F)c2)c2ccncc2)ccc2cccnc12 (configuration not stated)	-25%	.	7%	.	18µM*	.
O=C(NCCCN1CCOCC1)c1sc2cc([N+](=O)[O-])ccc2c1Cl	7%	.	6%	.	7.9µM*	.
Cc1ccsc1/C=C1\SC(N)=NC1=O	4%[46.1 µM]	-26%	3%[38.3 µM]	57	23%	5
O=c1cc(CSc2nnc(Nc3ccccc3)s2)nc2sccn12	-3%[46.1 µM]	18µM*	21%[38.3 µM]	8	-3%	1
O=C(CC1CCS(=O)(=O)C1)NC1CCCCC1 (configuration not stated)	-4%[46.1 µM]	-5%	-10%[38.3 µM]	?	2%	-2
CCc1cccc(CC)c1NC(=O)CO/N=C(\C)c1cccs1	8%	0.63µM*	-2%	-1	-4%	10
CCOC(=O)C(C)Oc1cccc2c(=O)n(CC(=O)N3CCCc4ccccc43)ccc12 (configuration not stated)	-15%[46.1 µM]	?	-31%[38.3 µM]	6	20µM*	-1
Clc1cccc(Cl)c1COc1ccccc1CNn1cnnc1	-21%	.	1%	.	-6%	.
COc1ccc(C(=O)NNC(=S)NC(=O)C(C)(C)C)cc1	-37%	.	10%	.	4%	.
O=C(c1ccc(COc2ccccc2[N+](=O)[O-])o1)N1CCCCCC1	-13%[46.1 µM]	25µM*	0%[38.3 µM]	?	-15%	5
CC1CN(C2=Nc3cccc4cccc2c34)CC(C)O1 (configuration not stated)	-17%	.	23%	.	-69%	.
CC(C)(C)c1cc(NC(=O)c2cc(F)c(F)c(F)c2F)no1	-10%[46.1 µM]	-4%	15%[38.3 µM]	12	-4%	1
COc1ccc(CCNC(=O)C2CCC(CNS(=O)(=O)c3ccc(F)cc3)CC2)cc1OC (configuration not stated)	-2%	.	-1%	.	?	.
c1ccc(-c2cc3c(N4CCCC4)ncnc3s2)cc1	-18%	.	24%	.	?	.
COc1ccc(CN(C(=O)c2cccs2)C(C(=O)NC2CCCCC2)c2ccc3ncccc3c2)cc1 (configuration not stated)	?	-11%	-5%[38.3 µM]	69	?	-3

Assay outcomes from PubChem.
